Assay outcomes: PubChem, University of Kansas High Throughput Screening Laboratory
Compounds with a hit are over-represented: about 3.5% of the library has one in this group of screens.
mHTT CaM bind: disrupts binding of mutant huntingtin to calmodulin; P42858; 190,000 tested, 3.6% active; AID 1671202; inhibition, % at 15 µM; AlphaScreen His-mHTT/GST-CaM binding, luminescence;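 note: 0% = both proteins with DMSO and 100% = one protein alone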
Pf apPOL inh: Pf-apPOL DNA polymerase inhibition; inhibition, % at 10 µM; Recombinant Pf-apPOL, molecular beacon fluorescence, 1.5 h; 210,000 tested, 0.25% active
* marks the source's active call; other numbers are inactive results; x = not tested or not shown. Cut-off read from the data, not from the text of the source: active = inhibition above about 50%; inactive = the rest.

SMILES	mHTT CaM bind	Pf apPOL inh
OCCCn1c(-c2ccc(F)cc2)csc1=Nc1ccc(F)cc1	59.0*	-3.3
CC(=O)N1CCc2sc(C(=O)N3CCN(c4cccc(Cl)c4)CC3)cc2C1	78.2*	6.5
CCOc1ccccc1S(=O)(=O)N1CCc2nc(NC(=O)c3cnccn3)sc2C1	50.1*	18.5
O=C(c1cn(-c2ccccc2Cl)nn1)N1CCSCC1	-4.6	-1.3
COC(=O)c1ccc(Cl)cc1NC(=O)N1CCCn2nc(-c3cccnc3)cc2C1	34.4	-8.0
CC(C)(C)NC(=O)C(=O)NCCc1ccccc1	-5.0	-3.1
COc1ccc(Nc2ncnc3sc(C)c(S(=O)(=O)N4CCOCC4)c23)cc1Cl	0.0	-4.6
CCC(=O)N1CCN(c2nc3c(s2)CC(C(=O)NC2CC2)CC3)CC1 (configuration not stated)	8.3	-1.7
O=C(NCc1ccc(F)cc1)c1ccc(N2CCN(c3ccccn3)CC2)c([N+](=O)[O-])c1	59.0*	-2.3
Cc1oc2ccc(OCC(=O)O)cc2c1C(=O)O	-1.3	-1.2
CCc1n[nH]c(CC)c1NC(=O)c1cccc(OC)c1	-7.7	1.7
C=CCNc1ncnc2c1c(-c1ccccc1)cn2-c1ccccc1	26.0	-5.0
O=C(Cc1ccc(Cl)cc1)N1CC2CC1CC2NS(=O)(=O)c1cccs1 (configuration not stated)	5.1	-1.7
COc1ccc(OC)c(NC(=O)c2cc(S(=O)(=O)NCCc3ccccc3)ccc2F)c1	80.0*	0.4
O=C1Nc2ccc(Br)cc2/C1=C/c1ccc(Br)cc1	35.0	2.5
CC(C)(C)NS(=O)(=O)c1ccc(NC(=O)c2cccc(Cl)c2)cc1	-3.2	0.3
O=C(Nc1cccc(C(=O)O)c1)/C(=C/c1ccco1)NC(=O)c1ccco1	4.2	-8.4
CN(C)c1ncncc1N1CCC(C(=O)NCCN2CCOCC2)CC1	-5.4	0.1
c1ccc(-c2nc(SCC3COc4ccccc4O3)oc2-c2ccccc2)cc1 (configuration not stated)	-13.3	x
CCOc1ccccc1C(=O)N1CCc2cc(OC)c(OC)cc2C1COc1ccc(OC)cc1 (configuration not stated)	39.0	-1.5
Cc1ccc(S(=O)(=O)c2ccc(Cl)cc2)cc1S(=O)(=O)Nc1ccc(C(=O)O)cc1	-2.4	2.6
Cc1ccc(Nc2nccc(C3CCCN(C(=O)C4CCC4)C3)n2)cc1 (configuration not stated)	46.6	-3.5
CC(C)n1c(=O)c(NCc2ccc(F)cc2)nc2ccncc21	-2.6	-19.6
O=C(Nc1cccs1)N1CCN(Cc2nnnn2-c2cccc(F)c2)CC1	18.4	7.9
Fc1ccc(N2CCN(c3ncc4c(n3)CCN(Cc3ccccc3)C4)CC2)cc1	14.1	-4.0
SMILES	mHTT CaM bind	Pf apPOL inh
Cc1ccccc1-n1nc2c(c1NC(=O)c1c(F)cccc1F)CS(=O)(=O)C2	-6.0	-6.2
O=C(c1cc2ccccc2[nH]1)N1CCC2(C1)NC(=O)N(Cc1ccc(Cl)cc1)C2=O (configuration not stated)	9.2	0.6
O=C(NC(Cc1ccccc1)c1nnc(N2CCCC2)o1)C1CC1 (configuration not stated)	-2.6	-1.0
CCC(C(=O)O)N1C(=O)C(=Cc2cc(OC)c(OC)c(OC)c2)SC1=S (configuration not stated)	19.1	1.6
N#CC1=C(N)N2CCSC2=C(C#N)C1c1ccccc1Cl (configuration not stated)	43.0	0.4
COc1ccc(C(Nc2cc(C)ccn2)c2ccc3cccnc3c2O)cc1O (configuration not stated)	100.0*	-17.7
Cc1ncc2c(n1)CCN(S(=O)(=O)c1ccc(F)cc1)C2	-3.6	0.4
CC(=O)Nc1nonc1N1C(=N)S/C(=C\c2ccc(-c3cccc(C(F)(F)F)c3)o2)C1=O	56.0*	-12.6
O=C(Nc1nc(-c2ccccn2)cs1)c1ccc(S(=O)(=O)N2CCc3ccccc32)cc1	97.0*	2.3
CCn1cc2c3c(cccc31)CN(C(=O)c1cccc(OC)c1)CC2	68.6*	-2.5
CCN(CC)c1ccc(C#N)cc1	x	1.4
Cn1nc(C(=O)N2CCc3[nH]nc(-c4ccccc4)c3C2)c2ccccc21	87.4*	-6.2
Cc1cc(OCC(=O)N2CCCCC2CCN2CCCC2)ccc1Cl (configuration not stated)	13.5	-10.3
O=C(c1cccnc1)N1CCCC2(C1)Nc1ccccc1NC2=NCc1ccccc1 (configuration not stated)	45.5	-4.8
O=C(Nc1ccc(Cl)c(Cl)c1)c1ccc(F)c(S(=O)(=O)NCCc2ccccc2)c1	71.0*	4.6
O=C1CC(c2cccs2)CC2=C1C(c1ccc(Cl)c(Cl)c1)Nc1ccccc1N2 (configuration not stated)	77.0*	-2.7
COc1ccc(C2Oc3c(Br)cc(Br)cc3C=C2[N+](=O)[O-])cc1OC (configuration not stated)	69.0*	-6.9
N#C/C(=C\c1cc(Cl)ccc1O)c1nc2ccccc2[nH]1	8.4	3.6
CC1(C)CC(=O)C2=C(C1)N=C1c3ccccc3C(=O)C1C2c1cccc(F)c1 (configuration not stated)	10.0	-8.9
CN1CCC(N(C)C(=O)c2cc3c(-c4ccccc4)nn(-c4ccccc4)c3s2)CC1	99.9*	-1.1
COc1ccccc1C=C1Oc2c(ccc3c2CN(Cc2ccccn2)CO3)C1=O	-2.5	-35.0
CCN(CC)S(=O)(=O)c1ccc(OC)c(NC(=O)c2ccc(SC)cc2OC)c1	-0.2	-11.9
CN(C)c1ccc(NC(=O)Nc2cn(C)c3ccccc23)cc1	55.6*	1.5
c1ccc(Nc2nc(N3CCCCC3)nc(N3CCNCC3)n2)cc1	15.5	-0.1
CCSc1ccccc1C(=O)Nc1ccccc1-c1nc2ccccc2[nH]1	61.4*	-8.7
SMILES	mHTT CaM bind	Pf apPOL inh
O=C1NC(=O)/C(=C\c2cc(Br)c(Sc3ccc(Cl)cc3)o2)N1	26.0	-3.2
O=C(NCC1CC1)C1CCN(c2ccccc2-c2ccccc2)C1=O (configuration not stated)	-9.8	-1.1
O=C1NC(=O)C2C3C=CC(C3=C(c3ccccc3)c3ccccc3)C12 (configuration not stated)	57.0*	-2.4
CN(C)CCNC(=O)C12CC3CC(C1)CC(c1ccccc1)(C3)C2	14.0	-2.2
CCCCC[C@H](C)N1C[C@H](COCc2ccccc2)Oc2cc(N3CCC[C@H]3C(N)=O)ccc2S1(=O)=O	41.7	-17.8
COc1ccccc1/C=C1\C(=O)Nc2ccc(Br)cc21	30.0	3.3
N#Cc1ccc(Oc2ccccc2N2C(=O)c3ccc(Br)cc3C2=O)cc1	-13.0	-4.1
Cc1ccc(C(=O)N2CCC(n3c(-c4ccoc4)nc4cccnc43)C2)cc1C (configuration not stated)	33.5	-0.8
Cc1ccc(-c2csc(=Nc3ccc(F)cc3)n2CCO)cc1	63.0*	-0.3
Cc1csc(=NC(=O)c2ccccc2)n1Cc1ccco1	6.0	-0.3
Cc1nc(C)c(C#N)c(N)c1Br	0.5	x
CC(Oc1cccc2c(=O)[nH]ccc12)C(=O)O (configuration not stated)	0.2	-7.0
O=C1Nc2ccc(F)cc2/C1=C/c1ccc(F)cc1	17.0	-0.4
CCCC(=O)NC(c1ccccc1Cl)c1ccc2cccnc2c1O (configuration not stated)	100.0*	-0.2
CCOc1ccc(/C=C2\N=C(c3ccc([N+](=O)[O-])cc3)OC2=O)cc1	2.0	0.6
COc1ccc(C(=O)NCc2nc3ccccc3n2Cc2ccccc2F)cc1OC	58.0*	1.3
CCc1nc2c(NC(=O)c3ccc(C(F)(F)F)cc3)cccn2n1	54.5*	-0.4
CN1CCCc2cc(C(=O)NCc3cc(F)cc(F)c3)sc21	-0.7	3.5
O=C(c1ccc(F)cc1)N1CCCC(c2ccnc(-c3ccccc3)n2)C1 (configuration not stated)	17.5	-1.9
Cc1ccc(C)c(NC(=O)C2CC(=O)N(CCc3c[nH]c4ccc(F)cc34)C2)c1 (configuration not stated)	22.2	0.3
